Screening data as filed in PubChem BioAssay.
Only some compounds are listed: those with a hit (about 6% of all), similar ones and a draw of the others.
D1 PAM: human D1 dopamine receptor positive modulation. HEK293 TREx D1 cells, calcium flux, dopamine EC20 potentiation. 0.036% of 360,000 active. potentiation, % at 10 µM; in the data active = potentiation above about 30%
Target sequence (P21728 whole entry, looked up): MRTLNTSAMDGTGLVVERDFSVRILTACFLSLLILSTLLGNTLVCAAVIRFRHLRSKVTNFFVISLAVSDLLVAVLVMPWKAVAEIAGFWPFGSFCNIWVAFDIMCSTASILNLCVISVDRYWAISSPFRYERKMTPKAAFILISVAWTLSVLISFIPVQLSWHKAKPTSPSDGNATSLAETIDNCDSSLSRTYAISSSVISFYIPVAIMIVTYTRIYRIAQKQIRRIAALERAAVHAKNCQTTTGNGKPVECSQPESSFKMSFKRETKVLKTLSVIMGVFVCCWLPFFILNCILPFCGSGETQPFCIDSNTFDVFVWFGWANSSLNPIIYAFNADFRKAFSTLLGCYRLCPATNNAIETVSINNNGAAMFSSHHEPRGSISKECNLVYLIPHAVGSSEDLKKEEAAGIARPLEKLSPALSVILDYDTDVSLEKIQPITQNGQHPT
D1 ag: agonists of human D1 dopamine receptor. AID 504660. activation, % at 2 µM. P21728. HEK293 T-REx D1 cells, calcium flux, agonist mode. 1% of 360,000 active; in the data active = activation above about 30%
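Inducible HEK293 T-REx D1 cells, force-coupled to calcium signalling, were plated at 4000 cells/well with tetracycline and held overnight at 30 C. After no-wash calcium dye loading, compound-evoked calcium rise over 180 s flagged agonists.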
DRD3 antagonist: blocks the human D3 dopamine receptor; P35462; D3R cells, DiscoveRx beta-arrestin luminescence, antagonist mode; active compounds read low; max response, negative = inhibition, %; 2.5% of 360,000 active; in the data active = max response below about -50%; inconclusive = no clear call, values can overlap the other calls
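Cells expressing the human receptor were seeded at 1500 cells/well, incubated overnight at 37 degrees C in 5% CO2, then exposed to library compounds with dopamine controls for 90 minutes at 37 degrees C before luminescent detection.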
D3 ag: D3 dopamine receptor (human) agonism. 0.58% of 410,000 active. max activation, %. P35462. AID 652048. D3R DiscoveRx beta-arrestin cells, luminescence, 90 min; in the data active = max activation above about 30%
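Agonist mode: compounds and dopamine controls were applied to plated cells for 90 min at 37 degrees C after an overnight attachment at 1500 cells/well. Luminescent read-out followed 30 - 60 minutes at room temperature with DiscoveRx detection reagent.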
D1 antag: antagonists of human D1 dopamine receptor. P21728. HEK293 TREx D1 cells, calcium flux, dopamine EC80; active compounds read low. activity change, negative = inhibition, % at 10 µM. 3.2% of 360,000 active. AID 504652; in the data active = activity change below about -30%
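Tetracycline-induced HEK293 Trex D1 cells, force-coupled to calcium, dye-loaded; compounds added and read 180 s, then EC80 dopamine added and calcium flux tracked kinetically another 180 s.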
Large screens that a line does not name were inactive.

CC(C)Oc1ccc(CCC(=O)N/N=C/c2ccc3c(c2)OCO3)cc1	none
COc1ccc(OC)c(CCNC(=O)Cn2ccc3cc(S(=O)(=O)N4CCCCC4)ccc32)c1	none (no result: DRD3 antagonist)
O=C(COc1ccc(Cl)cc1Cl)NC(=S)Nc1ccc(CN2CCOCC2)cc1	D1 antag -40.3
Cc1ccc2c(c1)c(=O)c(C(=O)c1ccc3c(c1)OCO3)cn2Cc1ccc(Cl)cc1	none (no result: DRD3 antagonist)
COc1cc(C2/C(=C(\O)c3ccc4c(c3)OCCO4)C(=O)C(=O)N2Cc2ccco2)ccc1O (centres undefined)	none
O=C(NCc1ccc2c(c1)OCO2)c1n[nH]c(=O)c2ccccc12	D1 antag -50
COC(=O)c1sc(N)c(C(=O)OC)c1COC(=O)c1c(C)noc1C	DRD3 antagonist -69
CCNc1cc(S(=O)(=O)C(F)(F)F)ccc1N	D1 antag -38.2
N=C(N)c1ccc(OCCCOc2ccc(C(=N)N)cc2Br)c(Br)c1	none (no result: D1 PAM, D1 ag, DRD3 antagonist, D1 antag)
COc1ccc(C2CC(c3ccccc3)=NN2S(=O)(=O)c2ccccc2)c(OC)c1 (centres undefined)	none
C(=Cc1cccnc1)c1ccncc1	none (no result: D1 PAM, D1 ag, D1 antag)
Cc1cc(Cl)ccc1OCc1cc(=O)n2c3c(sc2n1)CCCC3	D1 antag -30.8 (no result: DRD3 antagonist)
COc1ccc(C(O)(C(C)C)C(CN2CCOCC2)c2ccc(Cl)cc2)cc1 (centres undefined)	DRD3 antagonist -54.9
O=C(C(=Cc1ccc(F)cc1)C(=O)c1ccccc1)c1ccccc1	DRD3 antagonist -62 (no result: D1 PAM, D1 ag, D1 antag)
COc1cccc(C2C=C(c3ccc(Br)s3)Nc3ncnn32)c1OC (centres undefined)	D1 ag 48
CCN(CC)c1cc(C)nc2nc(-c3ccc(C)cc3)nn12	none (no result: DRD3 antagonist)
CC(C)(C)c1ccc(C(=O)NC(=S)Nn2cnnc2)cc1	D1 antag -32
Cc1cccc(N2C(=O)N3[C@H](c4ccc(Cl)cc4)[C@@H]4C(=O)N(C5CCCCC5)C(=O)[C@@H]4[C@]3(Cc3ccc(Cl)cc3)C2=O)c1	D1 antag -40
CC(C)CCNC(=O)c1cc(Sc2ccc(F)cc2F)nc2ccccc12	none (no result: DRD3 antagonist)
COC(=O)CC1Oc2ccccc2-n2cc(-c3ccc(Cl)cc3)nc21 (centres undefined)	none (no result: DRD3 antagonist)
COC(=O)c1cccc(CN2C(=O)SC(Nc3ccc(C)cc3)C2=O)c1 (centres undefined)	none
Cc1nc(-c2ccc(S(=O)(=O)NCc3ccc(N(C)C)cc3)cc2)co1	none (no result: DRD3 antagonist)
O=C(c1cc2ncc(CCCl)cn2n1)N1CCCCCC1	D1 antag -48
CNC(=O)COC(=O)CCC(=O)c1ccc(Cl)cc1	none
O=C(CCn1c(=O)c2cccn2c2ccc(F)cc21)NCc1ccccc1F	D1 antag -69 (no result: DRD3 antagonist)
CC(C)=CCC[C@](C)(OC1OC(COC2OCC(O)C(O)C2O)C(O)C(O)C1O)C1CC[C@]2(C)C1C(O)CC1[C@@]3(C)CCC(O[C@@H]4O[C@H](CO)C(O)C(O)C4O[C@@H]4OC(CO)C(O)C(O)C4O)C(C)(C)C3CC[C@]12C (some centres undefined)	none (no result: D1 PAM, D1 ag, D1 antag)
CCn1c(=O)n(CC)c2cc(N3CCCC3)c(NC(=O)c3ccc(C)cc3)cc21	none
O=C(c1cccnc1)N1CCN(Cc2cccc(Br)c2)CC1	none
COc1ccccc1CNC(=O)CCC1N=C2c3ccccc3N=C(SCc3cccc(Cl)c3)N2C1=O (centres undefined)	none (no result: DRD3 antagonist)
CCc1ccccc1NC(=O)CSc1nc2ccccc2nc1Cc1cccc(OC)c1	none (no result: DRD3 antagonist)
COC(=O)c1ccccc1NC(=O)CNc1ccc(F)c(S(=O)(=O)N2CCOCC2)c1	D1 antag -51
COc1ccc(NC2=NC3(CCCCC3)N=C(N)N2)cc1	D1 antag -87
O=C(/C=C/c1cccc(F)c1)NCc1ccc2c(c1)OCO2	D1 antag -35
C=C[C@@H]1c2ccccc2N(S(=O)(=O)c2ccc(C)cc2)[C@H](c2ccccc2C(F)(F)F)C1(C#N)C#N	none
O=C(CSc1nnc(-c2ccc(O)cc2)o1)c1ccc(Br)cc1	D1 ag 39 (no result: DRD3 antagonist)
COc1cccc(/C=C/C(=O)c2ccc(NC3=NCCCS3)cc2)c1	DRD3 antagonist -54
C=CCC1=C/C(=C\c2c(N)n3nc(CC(=O)N4CCCC4)sc3nc2=O)C=C(OC)C1=O	D1 ag 109.1
Cc1ccc(-c2nc(S(=O)(=O)c3ccc(C)cc3)c(SCC(=O)NC3CCCCC3)o2)cc1	none (no result: DRD3 antagonist)
O=C(Nc1ccc(F)c(F)c1)c1ccc(F)c(S(=O)(=O)N2CCOCC2)c1	D1 antag -33 (no result: DRD3 antagonist, D3 ag)
CCN(CC)CCOC(=O)c1c(C)oc2ccc(O)cc12	DRD3 antagonist -72
COc1ccc(Br)cc1CN1C(=O)c2ccccc2C1C(=O)NC1CCCCCC1 (centres undefined)	none (no result: DRD3 antagonist)
CC(C)(O)C#Cc1ccc(C(=O)N2CCN(C(=O)c3ccco3)CC2)cc1	none
Cn1c(=O)oc2cc(S(=O)(=O)N3CCC(C(=O)N4CCN(c5cccc(Cl)c5)CC4)CC3)ccc21	D1 antag -31.2 (no result: DRD3 antagonist)
CC(=O)c1c(C)[nH]c(C(=O)NC(C)c2ccccc2)c1C (centres undefined)	D1 antag -33
COc1ccc(-c2cc(C(F)(F)F)c(C#N)c(SCC(=O)Nc3ccccc3C#N)n2)cc1	D1 ag 59.9
COc1cccc(C(=O)Nc2ccc(C(=O)OCc3cc(=O)n4cc(C)sc4n3)cc2)c1	none (no result: DRD3 antagonist)
Cc1cccc(NC2=NCC(=O)N2CCc2ccccc2)c1	D1 antag -36
COC(=O)c1nn(-c2ccc(OC)cc2)c(=O)cc1O	none
Cc1cc(NC(=O)C2CCN(C(=O)c3ccco3)CC2)ccc1Br	D1 antag -37
S=C(Nc1cc(Cl)cc(Cl)c1)NC1CCN(Cc2ccccc2)CC1	DRD3 antagonist -94
COc1ccc2c(C)c(CCC(=O)NCCc3ccc(OC)c(OC)c3)c(=O)oc2c1	none (no result: DRD3 antagonist)
CCOc1ccc(-c2c(C(=O)N/N=C(\C)c3cccs3)nnn2-c2nonc2N)cc1	D1 ag 43.6
CC(=O)OCc1c(-c2ccccc2)c2cc([N+](=O)[O-])ccc2n1C	D1 antag -47
CN(C)CCOc1ccc(/C(=C(/CCCl)c2ccccc2)c2ccccc2)cc1	DRD3 antagonist -91.4 (no result: D1 PAM, D1 ag, D1 antag)
COc1ccccc1CNC(=O)N1CCN(S(=O)(=O)c2ccccc2)CC1	D3 ag 30
C#CCOCCOCCOCCNc1nc(N2CCN(C(=O)CCCCCCCCCCNC(=O)Cn3cc(C[C@@H](C)O)nn3)CC2)nc(N2CCN(C(=O)CCCCCCCCCCNC(=O)[C@H](CCCCN)n3cc(CCCC(=O)O)nn3)CC2)n1	none
O=C(Nc1ccc(Cl)cc1)C(NS(=O)(=O)c1cccs1)c1ccccc1 (centres undefined)	none (no result: DRD3 antagonist)
COc1ccc(S(=O)(=O)N2CCCCCC2)cc1NC(=O)CN1C(=O)NC(C)(c2ccccc2)C1=O (centres undefined)	D1 antag -31
Cc1ccc(/C(O)=C/C(=O)C(=O)NNC(=O)C(O)(c2ccccc2)c2ccccc2)cc1	DRD3 antagonist -88
CCN1CCN(CCCNC(=O)CCc2nc(-c3ccc(OC)cc3)no2)CC1	none
CC(=O)c1nc(N2C(=O)CC(Cc3cccc(C)c3)C2=O)sc1C (centres undefined)	DRD3 antagonist -55, D1 antag -53
O=C1Nc2ccccc2C(O)(C(=O)NCc2ccc3c(c2)OCO3)N1c1ccc(Cl)c(Cl)c1 (centres undefined)	D1 ag 31
Cn1c(N)c(C(=O)COC(=O)c2cc(C3CC3)nc3ccccc23)c(=O)n(C)c1=O	D3 ag 36
c1ccc(-c2cc(CSc3nc4ccccc4[nH]3)on2)cc1	D1 antag -31
N#Cc1c(NC(=O)c2ccccc2Cl)n(Cc2ccccc2)c2nc3ccccc3nc12	DRD3 antagonist inconclusive
